Laboratory results as given in ChEMBL document CHEMBL3988442, “University of Dundee, Small-Polar-MMV Screening Library” (2021).
For some of these results: Measured potencies and affinities stand elsewhere.

How the values were obtained:
Set-up in all cases: scale not given: direction of the effect not stated beside the values
[1] = molecular target: Protein translocase subunit SecA (Escherichia coli (strain K12)) (UniProt P10408); experiment: Assay to Identify E. coli SecA ATPase Inhibitors; format: functional; settings: 30 µM
[2] = molecular target: T1, Ubiquitin-activating enzyme e1, putative (Leishmania donovani (strain BPK282A1)) (UniProt E9BSI1); experiment: Leishmania donovani Ubiquitin Activating Enzyme (LdE1); format: functional; settings: 30 µM
T1 sequence (whole entry): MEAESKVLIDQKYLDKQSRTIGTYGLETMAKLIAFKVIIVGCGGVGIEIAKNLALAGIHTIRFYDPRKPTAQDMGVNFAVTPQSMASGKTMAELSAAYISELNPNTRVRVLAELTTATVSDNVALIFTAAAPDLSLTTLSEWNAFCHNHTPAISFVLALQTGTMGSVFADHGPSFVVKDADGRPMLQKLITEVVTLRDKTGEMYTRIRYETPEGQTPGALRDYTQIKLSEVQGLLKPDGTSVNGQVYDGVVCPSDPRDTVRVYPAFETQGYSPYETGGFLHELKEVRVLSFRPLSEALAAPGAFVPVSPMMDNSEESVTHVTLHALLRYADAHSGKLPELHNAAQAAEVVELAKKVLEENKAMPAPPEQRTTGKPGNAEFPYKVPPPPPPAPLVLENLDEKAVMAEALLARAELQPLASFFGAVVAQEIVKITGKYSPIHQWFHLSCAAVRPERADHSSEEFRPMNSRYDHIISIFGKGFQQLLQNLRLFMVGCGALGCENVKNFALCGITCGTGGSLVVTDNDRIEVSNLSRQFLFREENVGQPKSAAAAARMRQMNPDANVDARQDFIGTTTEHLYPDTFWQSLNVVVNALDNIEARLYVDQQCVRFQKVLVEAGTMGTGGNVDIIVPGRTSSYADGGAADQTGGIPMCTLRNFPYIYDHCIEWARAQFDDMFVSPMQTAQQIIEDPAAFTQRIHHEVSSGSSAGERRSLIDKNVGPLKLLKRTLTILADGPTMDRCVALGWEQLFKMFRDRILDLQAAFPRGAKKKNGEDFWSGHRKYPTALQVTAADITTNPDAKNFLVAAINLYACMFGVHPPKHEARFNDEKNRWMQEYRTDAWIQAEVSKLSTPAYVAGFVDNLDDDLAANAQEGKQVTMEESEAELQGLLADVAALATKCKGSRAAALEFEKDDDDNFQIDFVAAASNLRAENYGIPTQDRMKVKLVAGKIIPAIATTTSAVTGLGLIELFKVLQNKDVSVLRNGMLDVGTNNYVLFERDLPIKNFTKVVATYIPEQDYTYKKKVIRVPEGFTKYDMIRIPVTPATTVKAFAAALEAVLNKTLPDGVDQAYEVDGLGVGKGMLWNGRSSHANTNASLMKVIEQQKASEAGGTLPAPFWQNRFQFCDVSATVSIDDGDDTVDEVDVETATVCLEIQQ

[3] = molecular target: AMP-activated protein kinase, AMPK (Homo sapiens) (UniProt P54646+O43741+P54619+Q9UGJ0+Q9Y478+Q13131+Q9UGI9); experiment: AMP-dependent Kinase enzyme assay. An in vitro enzyme assay that detects ADP turnover that is directly proportional to AMPK activity. This uses naive AMPK that is activated during the assay with MK-8722; format: functional; settings: 30 µM
[4] = molecular target: Sialic acid-binding Ig-like lectin 9 (Homo sapiens) (UniProt Q9Y336); experiment: Hs-Siglec9 ALPHAscreen SOP 20170721; settings: 10 µM
Trypanosoma cruzi = experiment: Trypanosoma cruzi phosphomannomutase and mannose-1-phosphate guanylyltransferase assay; format: functional; settings: 10 µM
[5] = molecular target: T2, Arginase-2, mitochondrial (Homo sapiens) (UniProt P78540); experiment: in vitro enzyme assay to detect the production of urea directly proportional to the activity of Arginase II; format: functional; settings: 33.3 µM; note: in the data most compounds retested in dose-response had high values
T2 sequence (whole entry): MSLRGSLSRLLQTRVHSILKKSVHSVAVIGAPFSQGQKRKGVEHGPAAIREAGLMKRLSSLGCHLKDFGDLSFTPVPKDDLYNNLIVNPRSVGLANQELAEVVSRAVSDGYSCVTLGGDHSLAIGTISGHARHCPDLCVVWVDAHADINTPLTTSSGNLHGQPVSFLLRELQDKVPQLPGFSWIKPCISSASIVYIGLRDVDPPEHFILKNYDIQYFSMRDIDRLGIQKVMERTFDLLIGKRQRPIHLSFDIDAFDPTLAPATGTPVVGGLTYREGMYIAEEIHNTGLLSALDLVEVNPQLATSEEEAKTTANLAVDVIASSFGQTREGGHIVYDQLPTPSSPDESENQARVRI

[6] = molecular target: T3, Proteasome subunit beta (Trypanosoma cruzi) (UniProt O96673); experiment: Trypanosoma cruzi proteasome chymotrypsin-like activity (TcProtChymo) assay.; note: in the data most compounds retested in dose-response had high values; format: functional; settings: 9.37 µM
T3 sequence (whole entry): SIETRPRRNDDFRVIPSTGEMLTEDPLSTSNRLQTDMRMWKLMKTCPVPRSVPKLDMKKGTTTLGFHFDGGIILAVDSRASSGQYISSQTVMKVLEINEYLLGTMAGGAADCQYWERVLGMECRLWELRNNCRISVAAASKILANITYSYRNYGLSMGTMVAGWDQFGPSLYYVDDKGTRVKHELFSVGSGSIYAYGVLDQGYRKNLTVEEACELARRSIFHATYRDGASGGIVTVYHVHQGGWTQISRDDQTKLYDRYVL

Homo sapiens = organism: Homo sapiens; experiment: To identify inhibition of the IFN signalling (Jak-Stat) pathway via expression of an eGFP reporter gene under the control of an IFN-stimulated response element (ISRE) containing MxA promoter.; format: functional; settings: 30 µM
[7] = molecular target: T4, Tyrosyl-tRNA synthetase, putative (Trypanosoma cruzi (strain CL Brener)) (UniProt Q4DSP6); experiment: Trypanosoma cruzi tyrosyl tRNA synthetase (TcYRS) _High Tyrosine SOP; format: functional; settings: 30 µM; note: in the data most compounds retested in dose-response had high values
T4 sequence (whole entry): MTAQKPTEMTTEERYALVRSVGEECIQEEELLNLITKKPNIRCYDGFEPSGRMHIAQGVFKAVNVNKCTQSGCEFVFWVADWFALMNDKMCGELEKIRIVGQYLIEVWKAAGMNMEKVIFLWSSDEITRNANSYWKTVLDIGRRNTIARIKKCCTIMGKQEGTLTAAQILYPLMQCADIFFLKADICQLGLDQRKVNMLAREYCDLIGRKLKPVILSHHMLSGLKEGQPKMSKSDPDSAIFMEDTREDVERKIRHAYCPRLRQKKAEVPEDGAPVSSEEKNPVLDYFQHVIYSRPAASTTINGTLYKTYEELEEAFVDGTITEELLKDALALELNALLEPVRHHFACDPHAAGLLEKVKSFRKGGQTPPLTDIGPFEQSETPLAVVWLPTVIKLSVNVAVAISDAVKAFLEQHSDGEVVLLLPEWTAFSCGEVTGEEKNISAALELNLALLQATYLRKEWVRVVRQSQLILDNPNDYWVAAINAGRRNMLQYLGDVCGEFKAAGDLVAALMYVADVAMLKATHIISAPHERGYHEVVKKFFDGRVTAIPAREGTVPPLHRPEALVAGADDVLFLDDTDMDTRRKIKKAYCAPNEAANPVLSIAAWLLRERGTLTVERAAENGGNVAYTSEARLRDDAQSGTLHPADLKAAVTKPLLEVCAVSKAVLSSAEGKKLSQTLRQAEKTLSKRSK

[8] = molecular target: T4, Tyrosyl-tRNA synthetase, putative (Trypanosoma cruzi (strain CL Brener)); experiment: Trypanosoma cruzi tyrosyl tRNA synthetase (TcYRS) SOP; format: functional; settings: 30 µM
[9] = molecular target: Chromo domain-containing protein 1 (Saccharomyces cerevisiae (strain ATCC 204508 / S288c) (Baker's yeast)) (UniProt P32657); experiment: ScCHD-1 Enzyme Inhibition Assay; format: functional; settings: 30 µM; note: in the data most compounds retested in dose-response had high values
Sequence of Chromo domain-containing protein 1 (Saccharomyces cerevisiae (strain ATCC 204508 / S288c) (Baker's yeast)) (P32657 whole entry, the tested form may be a part): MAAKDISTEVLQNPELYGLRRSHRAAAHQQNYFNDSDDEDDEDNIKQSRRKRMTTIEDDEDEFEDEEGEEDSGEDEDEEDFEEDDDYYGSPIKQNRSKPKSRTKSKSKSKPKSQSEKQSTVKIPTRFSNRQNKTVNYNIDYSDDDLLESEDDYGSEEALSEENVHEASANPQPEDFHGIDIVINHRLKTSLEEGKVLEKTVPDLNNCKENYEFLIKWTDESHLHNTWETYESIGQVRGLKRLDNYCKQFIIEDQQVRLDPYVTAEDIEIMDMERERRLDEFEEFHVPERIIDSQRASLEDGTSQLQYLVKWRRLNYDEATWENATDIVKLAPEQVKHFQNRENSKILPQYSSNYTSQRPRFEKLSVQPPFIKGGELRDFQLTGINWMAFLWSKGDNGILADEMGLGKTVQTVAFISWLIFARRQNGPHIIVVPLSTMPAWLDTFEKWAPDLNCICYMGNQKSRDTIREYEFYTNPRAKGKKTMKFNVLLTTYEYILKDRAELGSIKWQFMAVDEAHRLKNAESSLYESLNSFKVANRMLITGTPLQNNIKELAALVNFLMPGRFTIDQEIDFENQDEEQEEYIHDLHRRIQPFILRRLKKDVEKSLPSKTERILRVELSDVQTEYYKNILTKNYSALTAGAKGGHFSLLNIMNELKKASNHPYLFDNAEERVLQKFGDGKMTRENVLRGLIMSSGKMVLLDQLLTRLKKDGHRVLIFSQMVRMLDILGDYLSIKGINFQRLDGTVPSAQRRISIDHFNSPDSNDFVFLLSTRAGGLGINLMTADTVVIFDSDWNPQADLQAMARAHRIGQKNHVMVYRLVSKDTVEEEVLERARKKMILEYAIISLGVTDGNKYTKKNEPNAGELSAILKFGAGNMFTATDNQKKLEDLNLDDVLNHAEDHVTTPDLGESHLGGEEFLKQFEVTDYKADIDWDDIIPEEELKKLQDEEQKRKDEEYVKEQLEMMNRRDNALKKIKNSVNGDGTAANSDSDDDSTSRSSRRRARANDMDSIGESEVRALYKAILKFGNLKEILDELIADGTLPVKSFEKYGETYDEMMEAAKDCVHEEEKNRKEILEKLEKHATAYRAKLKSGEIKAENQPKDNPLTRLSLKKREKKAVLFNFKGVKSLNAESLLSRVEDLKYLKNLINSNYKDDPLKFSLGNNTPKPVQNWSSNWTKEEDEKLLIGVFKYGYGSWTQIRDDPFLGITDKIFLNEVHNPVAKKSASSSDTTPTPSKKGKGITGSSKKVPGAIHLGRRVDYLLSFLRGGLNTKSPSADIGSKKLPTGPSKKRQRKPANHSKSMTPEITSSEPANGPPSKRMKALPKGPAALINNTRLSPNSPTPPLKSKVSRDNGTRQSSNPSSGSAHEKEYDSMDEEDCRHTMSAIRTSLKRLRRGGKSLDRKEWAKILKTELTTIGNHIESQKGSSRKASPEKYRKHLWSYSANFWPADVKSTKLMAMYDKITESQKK

Sequence of Sialic acid-binding Ig-like lectin 9 (Homo sapiens) (Q9Y336 whole entry): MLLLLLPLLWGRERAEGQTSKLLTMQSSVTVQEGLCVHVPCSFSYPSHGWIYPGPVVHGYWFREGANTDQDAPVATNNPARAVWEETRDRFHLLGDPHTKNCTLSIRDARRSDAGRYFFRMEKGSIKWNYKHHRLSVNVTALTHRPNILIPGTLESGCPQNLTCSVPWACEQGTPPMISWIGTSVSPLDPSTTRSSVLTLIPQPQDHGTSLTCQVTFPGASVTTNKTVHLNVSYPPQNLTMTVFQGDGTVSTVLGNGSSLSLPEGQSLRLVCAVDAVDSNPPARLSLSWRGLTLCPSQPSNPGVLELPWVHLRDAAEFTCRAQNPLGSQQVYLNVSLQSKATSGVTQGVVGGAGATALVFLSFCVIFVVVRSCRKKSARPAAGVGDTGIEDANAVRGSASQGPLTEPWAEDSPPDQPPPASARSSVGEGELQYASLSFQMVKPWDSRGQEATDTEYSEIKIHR
Sequence of Protein translocase subunit SecA (Escherichia coli (strain K12)) (P10408 whole entry): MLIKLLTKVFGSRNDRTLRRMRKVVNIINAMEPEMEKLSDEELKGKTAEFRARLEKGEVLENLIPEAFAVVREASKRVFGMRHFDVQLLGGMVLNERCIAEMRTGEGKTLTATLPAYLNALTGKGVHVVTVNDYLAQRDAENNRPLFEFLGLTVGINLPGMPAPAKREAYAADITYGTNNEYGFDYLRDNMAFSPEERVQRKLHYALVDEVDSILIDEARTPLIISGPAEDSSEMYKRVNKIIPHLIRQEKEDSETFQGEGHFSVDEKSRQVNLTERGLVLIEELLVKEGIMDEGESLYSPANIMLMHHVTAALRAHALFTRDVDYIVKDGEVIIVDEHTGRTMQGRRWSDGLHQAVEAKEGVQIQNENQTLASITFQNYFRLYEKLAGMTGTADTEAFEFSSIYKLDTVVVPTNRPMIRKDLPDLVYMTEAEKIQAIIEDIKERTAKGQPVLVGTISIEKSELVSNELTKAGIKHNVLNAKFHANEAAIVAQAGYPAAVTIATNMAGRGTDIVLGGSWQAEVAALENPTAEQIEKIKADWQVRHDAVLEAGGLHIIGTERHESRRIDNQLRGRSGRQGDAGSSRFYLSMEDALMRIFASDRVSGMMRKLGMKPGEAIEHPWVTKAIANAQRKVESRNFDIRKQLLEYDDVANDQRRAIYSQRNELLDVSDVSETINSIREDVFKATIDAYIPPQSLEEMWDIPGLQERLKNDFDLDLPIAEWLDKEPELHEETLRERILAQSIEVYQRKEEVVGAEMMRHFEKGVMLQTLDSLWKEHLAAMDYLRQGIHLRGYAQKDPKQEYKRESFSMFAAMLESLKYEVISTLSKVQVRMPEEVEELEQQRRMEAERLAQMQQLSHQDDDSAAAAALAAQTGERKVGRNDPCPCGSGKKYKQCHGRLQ

| Structure (SMILES) | Percent Effect [1] [%] | Percent Effect [2] [%] | Percent Effect [3] [%] | Percent Effect [4] [%] | Percent Effect (Trypanosoma cruzi) [%] | Percent Effect [5] [%] | Percent Effect [6] [%] | Percent Effect (Homo sapiens) [%] | Percent Effect [7] [%] | Percent Effect [8] [%] | Percent Effect [9] [%] |
| --- | --- | --- | --- | --- | --- | --- | --- | --- | --- | --- | --- |
| Cc1csc(CCCNC(=O)[C@H]2CNC[C@@H](C(=O)N3CCCC3)C2)n1 | -4.06 | 8.22 | 0.0773 | 8.38 | -1.39 | 0.399 | 15.8 | -8.49 | 10.4 | 11.1 | -1.73 |
| CC(C)CCN1CCNC(=O)C1CC(=O)N1CCc2sccc2C1 (stereo unspecified) | -4.93 | 0 | 0.663 | 4.62 | 3.44 | -15.2 | 1.17 | -17.6 | 4.3 | 8.64 | 1.1 |
| Cc1ccc2c(c1)CN(C(=O)C1CCCCC1)C(CN(C)C)CO2 (stereo unspecified) | -4.37 | 12.2 | 11.3 | -8.18 | -4.54 | -4.41 | 12 | 8.85 | 3.23 | 9.09 | -13.3 |
| NC(=O)C1CN(C(=O)Nc2ccccc2SC(F)(F)F)CCO1 (stereo unspecified) | -2.59 | 10.8 | -2.48 | 12.1 | 7.15 | -1.29 | 4.31 | 9.57 | 5.94 | 18.3 | -7.87 |
| OCC1CCCN1c1cc(NCc2ccc(Cl)s2)ncn1 (stereo unspecified) | 0.246 | 8.86 | -3.63 | -2.18 | -1.95 | -3.66 | 24 | 74.3 | 4.17 | 15.2 | -15.5 |
| COCCCN(CCOC)C(=O)Nc1ccccc1Br | 0.00988 | -5.26 | 4.89 | -4.8 | -1.46 | -10.7 | 2.01 | -13.7 | 3.19 | 2.6 | 0.558 |
| CCOCC(=O)NC1(c2cccc(Br)c2)CC1 | -8.13 | 0 | 0.838 | 9.79 | -3.67 | -2.38 | 7.76 | 13.1 | -1.59 | -2.44 | -3.38 |
| CCc1c(C)nc2cc(C3CCN(Cc4ccccc4F)C3)nn2c1O (stereo unspecified) | 0.76 | -14.9 | -7.43 | -10.9 | -2.77 | 2.09 | 20.9 | 17 | 4.3 | 9.09 | -7.83 |
| Cc1ccccc1C(=O)N1CCOC2(CNCCOC2)C1 (stereo unspecified) | -0.256 | 2.7 | -1.58 | 2.44 | -2.51 | -1.43 | 17.8 | 11.5 | 1.59 | 9.76 | -3.15 |
| Cc1nnc(N2CC[C@H]3C[C@H](C(=O)N4CCOCC4)O[C@H]3C2)s1 | -2.55 | 0 | 5.32 | 2.05 | 0.0978 | -0.955 | 14.6 | -19.4 | 1.08 | 5.13 | 1.53 |
| COc1ccc(CN2C[C@@H]3COC[C@]3(COc3cccnc3)C2)cc1 | -1.95 | 0 | 3.5 | -0.202 | 3.12 | -0.417 | 4.14 | -15.2 | 0 | 6.1 | -0.593 |
